# From PubChem
# Shown are actives, neighbours in structure and some others; about 27% of the full set was active somewhere.
# CYP2C19 act: increases human CYP2C19 enzyme activity; activation factor at 5 µM; recombinant CYP2C19, luciferin-H EGE luminescence; stronger effect = higher value; 0 = fully inhibited enzyme, 1 = untreated enzyme; 96,000 tested, under 10 active;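 active = activation factor of at least 2 at 5 µM in the primary screen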
# CYP2C9 activ: CYP2C9 (human) activation; AID 1024; activation factor at 5 µM; recombinant CYP2C9, luciferin-H conversion, luminescence; stronger effect = higher value; factor 1 = untreated enzyme, 0 = blocked; 96,000 tested, 1.4% active; P11712;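 active = activation factor of 2 or more for CYP2C9 at a 5 µM dose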
# Target sequence (P11712 whole entry, looked up): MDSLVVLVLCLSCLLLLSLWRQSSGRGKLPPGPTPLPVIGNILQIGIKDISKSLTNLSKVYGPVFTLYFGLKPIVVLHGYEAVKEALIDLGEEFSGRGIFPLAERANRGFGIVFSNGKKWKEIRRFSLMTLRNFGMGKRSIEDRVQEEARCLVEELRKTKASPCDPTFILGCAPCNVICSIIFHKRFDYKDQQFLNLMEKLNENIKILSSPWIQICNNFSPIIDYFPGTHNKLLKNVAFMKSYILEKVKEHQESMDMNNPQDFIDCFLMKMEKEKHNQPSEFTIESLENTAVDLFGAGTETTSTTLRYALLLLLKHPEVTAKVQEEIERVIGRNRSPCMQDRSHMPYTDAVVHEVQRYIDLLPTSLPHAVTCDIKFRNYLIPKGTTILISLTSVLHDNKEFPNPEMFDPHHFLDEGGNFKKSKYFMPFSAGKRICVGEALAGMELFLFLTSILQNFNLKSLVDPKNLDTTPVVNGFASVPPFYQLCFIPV
# CYP2C19 inh: blocks human cytochrome P450 2C19; 96,000 tested, 21% active; CYP2C19 Supersomes, luciferin-H EGE luminescence, 30 min; inhibition, % at 5 µM; P33261; AID 778;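 active = CYP2C19 inhibition above a set limit at 5 µM in the primary screen, cut at about 50% in these data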
# EphB4 ephrin blk: antagonists of human EphB4-ephrin-B2 interaction; P54760; EphB4 LBD / TNYL-RAW-Alexa532 peptide, fluorescence polarization; inhibition, % at 7 µM; 97,000 tested, 0.15% active;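 active = inhibition above the screen-wide mean inhibition plus 3 SD, cut at about 15% in these data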
# CYP2C9 inhib: blocks human cytochrome P450 2C9. P11712. CYP2C9 Supersomes, luciferin-H conversion, luminescence. inhibition, % at 5 µM. 96,000 tested, 20% active. AID 777;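 active = blocking of liver enzyme CYP2C9 beyond about 50% at 5 µM, limit read from the data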
# A number is an active result; i = inactive; nt = not tested or not shown.
SMILES,CYP2C19 act,CYP2C9 activ,CYP2C19 inh,EphB4 ephrin blk,CYP2C9 inhib
c1ccc(Nc2nc(N3CCOCC3)nc(N3CCOCC3)n2)cc1,i,i,i,i,i
Cc1nn(-c2ccccc2)c2[nH]c(=O)c(CNc3ccc(N4CCOCC4)cc3)cc12,i,i,i,i,57
O=C(CN1CC(=O)Oc2ccccc21)NCc1ccco1,i,i,i,i,i
COc1ccc(C2=NOC3(CC(=O)N(c4ccc(C)cc4)C3=O)C2)c(OC)c1 (stereo not given),i,i,i,i,i
COCCCn1cc(C(=O)c2cc(OC)ccc2OCC(=O)Nc2cc(C)on2)cc(C#N)c1=O,i,i,50.4,i,56.9
Cn1cc(S(=O)(=O)N2CCN(c3cccc(C(F)(F)F)c3)CC2)c(=O)n(C)c1=O,i,i,i,i,i
O=C(CN(c1ccc(F)cc1)S(=O)(=O)c1ccc2c(c1)OCCO2)NCc1ccccc1,i,i,i,i,i
Cc1ccc(-n2nc3c(c2NC(=O)c2ccc(S(=O)(=O)N4CCOCC4)cc2)CSC3)c(C)c1,i,i,i,i,67
CCOC(=O)c1c(C)[nH]c(C)c1C(=O)COC(=O)[C@@H]1CCCN1S(=O)(=O)c1ccc(Cl)cc1,i,i,93,i,80
COc1cc(C2Sc3ccccc3NC3=C2C(=O)OC3)cc(OC)c1OC (stereo not given),nt,nt,nt,i,nt
COc1ccc(C(=O)NC(=S)Nc2ccc([N+](=O)[O-])cc2C)cc1OC,i,i,i,i,i
O=C(NC1CCN(Cc2ccccc2)CC1)C12CC3CC(CC(C3)C1)C2,nt,nt,nt,i,nt
CC(C)CC(C(=O)O)N(Cc1ccccc1)Cc1ccccc1 (stereo not given),nt,nt,nt,i,nt
CCOC(=O)C(Sc1nnc2c3ccccc3n(CC)c2n1)C(=O)OCC,i,i,i,i,i
CC(C)(C)N1CC(COc2ccccc2)OC1=O (stereo not given),i,i,71,i,i
O=C(CCSCCC(=O)NCc1ccco1)NCc1ccco1,i,i,i,i,89.5
Cc1oc2cc(O)ccc2c(=O)c1Oc1ccc2ccccc2c1,i,2,i,i,i
CSc1ccc(S(=O)(=O)NCc2ccccc2)cc1,i,i,67,i,i
CCOC(=O)c1c(C)[nH]c(C(=O)Cn2nnc(-c3ccc(Cl)cc3)n2)c1C,i,i,i,i,i
O=C(Cn1c(C(=O)N2CCN(C3CCCCC3)CC2)cc2sccc21)c1ccccc1,i,i,87.3,i,73.0
O=C(C1CC(=O)N(c2ccccc2)C1)N1CCN(C2=NS(=O)(=O)c3ccccc32)CC1 (stereo not given),i,i,i,i,i
CCC(C)(C)NC(=O)C(c1ccc(C)cc1)N(Cc1cccs1)C(=O)c1ccc2c(c1)OCCO2 (stereo not given),i,i,i,i,i
COc1cc(C(=O)NCc2ccccn2)ccc1OCc1c(C)noc1C,i,i,i,i,i
CCCn1c(SCC(=O)Nc2ccc3c(c2)OCO3)nc2c1c(=O)n(C)c(=O)n2C,i,i,i,nt,i
Cc1cc(CCN2CCC(=O)NC2=O)ccc1OC(C)C,i,i,51.2,i,i
SMILES,CYP2C19 act,CYP2C9 activ,CYP2C19 inh,EphB4 ephrin blk,CYP2C9 inhib
O=C1C(C2=C(O)c3ccccc3C2=O)=Nc2ccccc21,i,i,i,i,52.8
Cc1ccc(C(=O)Nc2ccc3c(c2)ncn3C)cc1,i,i,i,i,i
CN(C)/N=C/C=C1\CC/C(=C\c2ccc(Br)cc2)C1=O,i,i,54,i,i
O=C(CSCc1c(Cl)cccc1Cl)Nc1ccc2c(c1)OCO2,i,i,i,i,75
CC1CCCC(C)N1C(=O)Cn1c(=O)sc2ccccc21 (stereo not given),i,i,66.9,nt,i
Cc1cc(O)ccc1Nc1nc(-c2sc(N)nc2C)cs1,i,i,i,i,i
CC(=O)c1cc(C)ccc1OC(=O)c1cccc2nc(C)oc12,i,i,57.3,i,61.1
CCc1nnc(NC(=O)C(C)Sc2ccccc2)s1 (stereo not given),i,i,82.6,i,73.8
CCCNc1nc2c(c(=O)n(C)c(=O)n2C)n1Cc1cccc(C)c1,i,i,58.1,i,i
CCOc1ccccc1C(=O)N1c2ccccc2Sc2ccccc21,i,i,87,i,98
CCc1cc2ccc(OC)cc2nc1SCC(=O)Nc1cc(C)on1,i,i,i,i,i
CCOC(=O)C(=O)Nc1ccccc1C(=O)Nc1ccc(OC)cc1,i,i,i,i,52
COC(=O)C(C(=O)Nc1cc(C)on1)C1CCCCCC1 (stereo not given),i,i,64,i,52
O=C(C1CCN(c2ncnc3c2sc2cccc(F)c23)CC1)N1CCOCC1,i,i,i,i,i
Cc1ccc2ncccc2c1NS(=O)(=O)c1ccccc1,i,i,57,i,i
CCCC1CCc2c(sc(NC(=O)c3cccs3)c2C(N)=O)C1 (stereo not given),i,i,i,i,i
COc1cc(OC)c(NC(=O)CCc2nc(-c3cccs3)no2)cc1Cl,i,i,91.9,i,62.1
O=c1cc(O)c2c(=O)[nH]c(=O)n(-c3ccccc3)c2[nH]1,i,i,i,i,i
Cc1c(C(=O)N2CCN(c3ccccc3)CC2)sc2ncnc(N3CCC(C)CC3)c12,i,i,61,i,i
Clc1ccc2c(NCc3ccccn3)ncnc2c1,i,i,61.6,i,i
O=C1C2C3c4ccccc4C(c4ccccc43)C2C(=O)N1Cc1cccnc1 (stereo not given),i,i,68,i,i
CCc1noc(C)c1C(=O)N1CCOCC1,i,i,i,i,i
Brc1ccc(OCCOCCOc2cccc3cccnc23)cc1,nt,nt,nt,i,nt
CCn1c(COc2ccc3c(c2)OCO3)nnc1SCC(=O)O,nt,nt,nt,i,nt
O=C(c1cccn2c(=O)c3ccc(Cl)cc3nc12)N1CCN(Cc2ccc3c(c2)OCO3)CC1,i,i,i,i,70.5
SMILES,CYP2C19 act,CYP2C9 activ,CYP2C19 inh,EphB4 ephrin blk,CYP2C9 inhib
CC(C)CN1C(=S)SC(C)(C)C1n1oc(=O)n(-c2ccc(Cl)cc2)c1=O (stereo not given),i,i,66,i,88
COc1ccc(Cn2nnnc2CN2CCc3ccccc32)cc1,i,i,99.0,i,91.9
COc1ccc(CNC(=O)COC(=O)c2c(-c3c(F)cccc3Cl)noc2C)cc1OC,i,i,96.8,i,56.0
Cc1ccc(NC(=O)CN2CC(C)SC2=NC2CCCCC2)cc1 (stereo not given),i,i,82,i,i
Cc1ccc(OCCCOc2cccc3cccnc23)cc1C,i,2.8,72,i,i
CCOC(=O)CNC(=O)c1cccnc1,i,i,i,i,i
